Hits are enriched below; roughly 2.9% of the tested compounds scored in any of these assays.
D3 antag: blocks the human D3 dopamine receptor; P35462; D3R cells, DiscoveRx beta-arrestin luminescence, antagonist mode; stronger effect = lower value; max response, negative = inhibition, %; actives 2.5% (n = 360,000); in the data active = max response below about -50%; inconclusive = no clear call, values can overlap the other calls; also: % is scaled to controls: 0 for no effect and ±100 for the full control effect
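Cells plated overnight at 1500 cells/well, then exposed to library compounds with dopamine controls for 90 minutes at 37 degrees C. DiscoveRx reagent added for 30–60 minutes at room temperature; luminescence read, quantitative HTS format.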
MmCpn inh: blocks the Methanococcus maripaludis chaperonin Mm-Cpn. Potency, µM (titrated, usually from 76.9 µM), inactives show at the highest dose activity, negative = inhibition, hits mostly inhibitors. purified Mm-Cpn ATPase, ADP Transcreener TR-FRET. actives 0.031% (n = 330,000); active = well fitted inhibition curve with a large enough effect; inconclusive = small, poorly fitted or top-dose-only effect; also: potency is read from the fitted curve at half-maximal effect; % is scaled to controls: 0 for no effect and ±100 for the full control effect; nearly all actives have a fitted effect of over 80% in size
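Inhibition of chaperonin ATP hydrolysis is measured as reduced ADP production, detected by competitive TR-FRET in which signal falls with ADP. Final enzyme 25 nM and ATP 10 uM, reacted 30 min at 37°C.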
Rango dissoc inh: inhibitors of RanGTP-induced Rango-importin beta complex dissociation; Potency, µM (highest dose often 46.1 µM), for inactives: at the highest dose activity change, negative = inhibition; AID 540253; actives 0.071% (n = 340,000); Biochemical FRET Rango-importin beta, RanGTP-induced dissociation; also: potency is read from the fitted curve at half-maximal effect; % of control where 0% means no effect; nearly all actives have a fitted effect of over 45% in size
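Compounds sat 5 min at room temperature with 0.1 uM Rango biosensor plus 0.25 uM importin beta, then FRET pre-read. RanGTP-RCC1 (0.6 uM Ran, 2mM GTP, 0.2 uM RCC1) added for 45 min, and the CFP/YFP post-read measured blocked complex dissociation.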
TSG101-PTAP inh: blocks PTAP/TSG101 interaction to inhibit HIV-1 budding. Q99816. Fluorescence polarization, FITC-PTAP peptide / Tsg101 binding. Potency, µM (series often up to 115 µM), for the others: at the top dose activity change, negative = inhibition, hits mostly inhibitors. 340,000 tested, under 10 active; active = well fitted inhibition curve with a large enough effect in the main read-out, with a control signal flat, not every such curve was filed as active; inconclusive = small, poorly fitted or top-dose-only effect, or effect the other way, or a change in a side signal; inactive = no such curve, though single readings can be large or run the other way; also: potency is read from the fitted curve at half-maximal effect; % of control where 0% means no effect
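FP read-out: FITC-PTAP peptide, 50 nM final, binding Tsg101 binding domain, 10 uM final; 20 min, r.t.; 10 mM HEPES pH 7.5, 0.15 M NaCl, 0.01% Tween 20, 3 mM EDTA, 0.1 mM TCEP.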
DRD3 agonist: D3 dopamine receptor (human) agonism | P35462 | D3R DiscoveRx beta-arrestin cells, luminescence, 90 min | max activation, % | actives 0.58% (n = 410,000); in the data active = max activation above about 30%; also: 0% is about no effect
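Agonist mode: compounds and dopamine controls were applied to plated cells for 90 min at 37 degrees C after an overnight attachment at 1500 cells/well. Luminescent read-out followed 30 - 60 minutes at room temperature with DiscoveRx detection reagent.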
Rango complex inh: inhibitors of Rango-importin beta complex formation | actives 0.031% (n = 340,000) | AID 540263 | Potency, µM (highest dose often 92.2 µM), without a hit: at the highest dose inhibition of complex formation | Q14974 | Rango CFP/YFP FRET sensor + importin beta, 45 min;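 also: potency is read from the fitted curve at half-maximal effect; 0% = DMSO wells and 100% = buffer wells lacking importin beta; nearly all actives have a fitted effect of over 15% in size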
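FRET biosensor (snurportin 1 IBB flanked by EYFP and cerulean), 50 nM, with compound 5 min, then 0.125 microM importin beta in PBS, 1 mM DTT, 0.02% Tween-20, 0.1% BSA. CFP/YFP ratio read after 45 min at room temperature; pre-read flags interference.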
* marks the source's active call; other numbers are inactive results. Unless noted, calls follow the shape of the full dose curve.

Results for CSc1ccc(Cn2c(C)c(C(=O)NCc3ccc(Cl)c(Cl)c3)sc2=O)cc1 ?
D3 antag: 7; DRD3 agonist: 0

Results for C=C1C(=O)O[C@@H]2C[C@@H](C)[C@@H]3C=CC(=O)[C@@]3(C)[C@@H](OC(C)=O)[C@H]12 ?
D3 antag: -84*; MmCpn inh: 0%; Rango dissoc inh: -2%; TSG101-PTAP inh: -6%; DRD3 agonist: -59; Rango complex inh: 2%

Results for CC(C)C[C@@H](CN)NC(=O)c1nc[nH]c1C(=O)N[C@@H](Cc1c[nH]c2ccccc12)C(=O)CNC[C@H](C)NC(=O)c1nc[nH]c1C(=O)N[C@@H](CC(=O)O)C(=O)O ?
D3 antag: -53*; Rango dissoc inh: 2%; TSG101-PTAP inh: 0%; DRD3 agonist: -31; Rango complex inh: inconclusive

Results for Cn1c(=O)oc2cc(S(=O)(=O)NCCN3CCN(c4ccccc4F)CC3)ccc21 ?
D3 antag: -54*; MmCpn inh: 1%; Rango dissoc inh: 7%; TSG101-PTAP inh: -4%; DRD3 agonist: 11; Rango complex inh: -1%

How did CC1CCN(CCC(=O)Nc2ccc3c(c2)CCC3)CC1 do in these assays?
D3 antag: -59*; MmCpn inh: 0%; Rango dissoc inh: 2%; TSG101-PTAP inh: -9%; DRD3 agonist: -30; Rango complex inh: 2%

How did C[C@H](CO)N1C[C@H](C)[C@@H](CN(C)Cc2ccc(C(=O)O)cc2)Oc2c(NC(=O)C3CC3)cccc2C1=O do in these assays?
D3 antag: 15; MmCpn inh: 2%; Rango dissoc inh: -8%; TSG101-PTAP inh: -1%; DRD3 agonist: 0; Rango complex inh: 0%

How did OC1(c2ccc(OC(F)F)cc2)CSC(=Nc2cccnc2)N1Cc1ccco1 (stereo unspecified) do in these assays?
D3 antag: 93; MmCpn inh: -4%; Rango dissoc inh: -18%; TSG101-PTAP inh: 0%; DRD3 agonist: 57*; Rango complex inh: 0%

How did CN(Cc1ccccc1)C(=O)C1CCCN(Cc2ccc(Cl)cc2)C1 (stereo unspecified) do in these assays?
D3 antag: -68*; MmCpn inh: -2%; Rango dissoc inh: 10%; TSG101-PTAP inh: 2%; DRD3 agonist: -17; Rango complex inh: 0%

Results for CN(C)S(=O)(=O)c1ccc2c(c1)/C(=C/c1cc3c([nH]1)CCCC3)C(=O)N2 ?
D3 antag: -86*; MmCpn inh: -4%; Rango dissoc inh: inconclusive; TSG101-PTAP inh: inconclusive; DRD3 agonist: -94; Rango complex inh: inconclusive

Results for Cc1ccc(C(=O)N/N=C/c2ccc([N+](=O)[O-])s2)cc1 ?
D3 antag: -21; MmCpn inh: 1%; Rango dissoc inh: -12%; TSG101-PTAP inh: -5%; DRD3 agonist: -14; Rango complex inh: 1%

What do the screens show for `COc1ccc(NS(=O)(=O)c2ccc3oc(SC(C)C(N)=O)nc3c2)cc1` (stereo unspecified)?
D3 antag: 9; MmCpn inh: -1%; Rango dissoc inh: 1%; TSG101-PTAP inh: -3%; DRD3 agonist: -11; Rango complex inh: 0%

What do the screens show for `O=C(c1ccc2c(c1)N(Cc1cccc(Cl)c1)C(=O)c1ccccc1S2(=O)=O)N1CCN(Cc2ccccc2)CC1`?
DRD3 agonist: -20

How did O=C(Cn1cc(SCc2c(F)cccc2Cl)c2ccccc21)N1CCCC1 do in these assays?
DRD3 agonist: -8

How did CCOc1ccc(C(=O)N(Cc2nc(-c3cccc(C)c3)no2)C(C)C)cc1 do in these assays?
DRD3 agonist: -7

Results for CCc1nnc(NC(=O)CN2CCN(Cc3cccc(Cl)c3)CC2)s1 ?
D3 antag: -52*; MmCpn inh: 2%; Rango dissoc inh: 11%; TSG101-PTAP inh: -2%; DRD3 agonist: -15; Rango complex inh: 0%

What do the screens show for `COc1ccc(C(=O)NC2CC3CCCC(C2)N3Cc2ccccc2)c(OC)c1` (stereo unspecified)?
D3 antag: -89*; MmCpn inh: -1%; Rango dissoc inh: 8%; TSG101-PTAP inh: -1%; DRD3 agonist: -18; Rango complex inh: 3%

What do the screens show for `Cc1ccc(C)c(Nc2c(F)c(F)c(F)c(F)c2C(=O)O)c1`?
D3 antag: 0; MmCpn inh: -5%; Rango dissoc inh: -3%; TSG101-PTAP inh: -9%; DRD3 agonist: 12; Rango complex inh: -3%

What do the screens show for `CCn1c(=O)c2cc(C(=O)N(CC(C)C)CC(C)C)sc2c2ccccc21`?
DRD3 agonist: -12

What do the screens show for `Cc1cccc(N2CCN(C(=O)Cn3nc(Cc4cccnc4)c4ccccc4c3=O)CC2)c1C`?
DRD3 agonist: -21

How did COc1ccc(C2NCCc3sccc32)cc1 (stereo unspecified) do in these assays?
D3 antag: 11; MmCpn inh: 1%; Rango dissoc inh: -1%; TSG101-PTAP inh: -1%; DRD3 agonist: 73*; Rango complex inh: -2%

What do the screens show for `O=C(/C(=C\c1ccccc1)c1nc2ccccc2[nH]1)c1ccc(Cl)cc1`?
D3 antag: -71*; MmCpn inh: -4%; Rango dissoc inh: 2%; TSG101-PTAP inh: 0%; DRD3 agonist: -3; Rango complex inh: -1%

How did O=C(Nc1c(-c2ccccc2)[nH][nH]c1=O)c1ccccc1 do in these assays?
D3 antag: -20; DRD3 agonist: -6

Results for COc1cc(/C=C2\N=C(C)OC2=O)cc(OC)c1OC ?
D3 antag: -24; MmCpn inh: 0%; Rango dissoc inh: -15%; TSG101-PTAP inh: 1%; DRD3 agonist: -4; Rango complex inh: 4%

Results for c1ccc(-c2csc(NNC3=NCCCCC3)n2)cc1 ?
D3 antag: -8; MmCpn inh: 1%; Rango dissoc inh: 22%; TSG101-PTAP inh: 0%; DRD3 agonist: -5; Rango complex inh: 1%

Results for COc1ccc(C(CNC(=O)c2ccc(C)c(S(=O)(=O)N3CCOCC3)c2)N2CCCC2)cc1 (stereo unspecified) ?
D3 antag: -71*; Rango dissoc inh: 10%; TSG101-PTAP inh: -5%; DRD3 agonist: -19; Rango complex inh: 0%

Results for Cc1cc(NC(=O)CCC(=O)N(CCC(C)C)C(C(=O)NCC2CCCO2)c2ccccc2C)no1 (stereo unspecified) ?
D3 antag: -1; MmCpn inh: 3%; Rango dissoc inh: 0%; TSG101-PTAP inh: -1%; DRD3 agonist: 41*; Rango complex inh: -1%

What do the screens show for `Cc1oc(-c2cccc(Cl)c2)nc1CN1CCC(C(=O)N2CCN(c3ccccc3F)CC2)CC1`?
D3 antag: -63*; MmCpn inh: 3%; Rango dissoc inh: 9%; TSG101-PTAP inh: 0%; DRD3 agonist: -12; Rango complex inh: 6%

What do the screens show for `Cc1[nH]n(-c2ccccc2)c(=O)c1C(c1cccc([N+](=O)[O-])c1O)c1c(C)[nH]n(-c2ccccc2)c1=O`?
D3 antag: -70*; MmCpn inh: -2%; Rango dissoc inh: -9%; TSG101-PTAP inh: -4%; DRD3 agonist: -11; Rango complex inh: 9%

How did COc1cc(OC)c(NC(=O)c2c(C)oc3ncn(C)c(=O)c23)cc1Cl do in these assays?
DRD3 agonist: 5

Screens from PubChem.
